Laboratory results reported in PubChem BioAssay (Tox21).
Inconclusive results are not listed. Activity calls are given as the source filed them. Unless noted, calls come from the whole dose curve; as a rule, active = well fitted curve in the direction sought with a large enough effect in the repeat runs; inconclusive = weak or mixed curves; inactive = no such curve, though single readings can be large; an effect the other way counts as inactive or inconclusive.

Columns and labels:
[1] = qHTS assay to identify small molecule agonists of the estrogen receptor alpha (ER-alpha) signaling pathway in the presence of an antagonist - cell viability counter screen (AID 1259386);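 note: series mostly up to about 92 µM; cells exposed to compounds for 22 h at 37 °C before the viability read; nearly all actives have a fitted effect of over 30% in size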
Outline: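 The test measures whether compounds kill ER-alpha reporter cells (VM7Luc4E2) under antagonist co-treatment (ICI-182,780, 10.0nM). Fluorescence from CellTiter-Fluor is read after a 22hr exposure.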

[2] = biological target: Progesterone receptor (Homo sapiens) (UniProt P06401); assay: qHTS assay to identify small molecule agonists of the progesterone receptor (PR) signaling pathway (AID 1346784; calls by dose curve; note: nearly all actives have a fitted effect of over 30% in size)
Outline: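 The screen uses PR-UAS-bla HEK 293T cells in charcoal-stripped serum (2%). Compounds are applied for 16 hr at 37C after a 6 hr pre-incubation, and reporter activity is detected with a FRET beta-lactamase substrate after 2 hr at room temperature.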

[3] = biological target: Progesterone receptor (Homo sapiens) (UniProt P06401); assay: qHTS assay to identify small molecule antagonists of the progesterone receptor (PR) signaling pathway (AID 1346795; active = well fitted inhibition curve with a large enough effect in the signal ratio in the repeat runs, not every such curve was filed as active; the % refers to the signal ratio)
Outline: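 After 6 hr plating at 37C in 2% stripped-serum medium, PR-UAS-bla HEK293T cells got compounds, then 1 nM R5020. Sixteen hours later, LiveBLAzer substrate was applied for 2 hr at room temperature and fluorescence was recorded.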

[4] = qHTS assay to identify small molecule antagonists of the progesterone receptor (PR) signaling pathway - cell viability counter screen (AID 1346798); note: series mostly up to about 92 µM; nearly all actives have a fitted effect of over 50% in size
Outline: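 Viability was determined by ATP-based luminescence (CellTiter-Glo) in PR-UAS-bla HEK293T cells cultured in 2% charcoal-stripped serum and incubated 16 hr with compounds under R5020 stimulation.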

[5] = qHTS assay to identify small molecule agonists of the progesterone receptor (PR) signaling pathway - cell viability counter screen (AID 1346799; calls by dose curve; note: nearly all actives have a fitted effect of over 45% in size)
Outline: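 Viability was scored by ATP luminescence (CellTiter-Glo, 30 min, room temperature) in the same wells used for the reporter readout, after 16 hr compound exposure of PR-UAS-bla HEK293T cells.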

[6] = qHTS assay to identify small molecule antagonists of the TGF-beta/Smad signaling pathway - cell viability counter screen (AID 1346824); note: nearly all actives have a fitted effect of over 50% in size
Outline: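 Cytotoxicity counter-screen run in the same wells as the beta-lactamase Smad reporter read: CellTiter-Glo luminescence after 30 min at room temperature. HEK 293T SBE-bla cells had 5 hr compound exposure at 37 C with TGF-beta1 (0.25 ng/mL stock).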

[7] = qHTS assay to identify small molecule agonists of the TGF-beta/Smad signaling pathway - cell viability counter screen (AID 1346829); note: top concentration of the series differs between compounds; nearly all actives have a fitted effect of over 45% in size
Outline: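 HEK 293T SBE-bla line, 5 hr compound exposure at 37 C, multiplexed CellTiter-Glo viability read by luminescence.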

[8] = biological target: Thyrotropin-releasing hormone receptor (Homo sapiens) (UniProt P34981); assay: qHTS assay to identify small molecule antagonists of the thyrotropin-releasing hormone receptor (TRHR) signaling pathway (AID 1346877; active = well fitted inhibition curve with a large enough effect in the repeat runs, not every such curve was filed as active; note: series mostly up to about 51 µM)
Outline: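 Overnight-plated (18 h, 37 °C) HEK293 cells expressing TRHR were dye-loaded 2 h, treated with compound, then stimulated with TRH at 1 nM final. Fluorescence intensity was captured every second for 3 min.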

[9] = biological target: Thyrotropin-releasing hormone receptor (Homo sapiens) (UniProt P34981); assay: qHTS assay to identify small molecule agonists of the thyrotropin-releasing hormone receptor (TRHR) signaling pathway (AID 1346891; calls by dose curve;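 note: HEK293 cells expressing TRHR with calcium dye readout; series mostly up to about 58 µM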)
Outline: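 Kinetic fluorescence (3 min, 1 s intervals) reported intracellular calcium after compound transfer onto TRHR-Hek293 cells pre-loaded with dye for 2 h at 37 °C.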

[10] = Human pregnane X receptor (PXR) small molecule agonists, qHTS cell viability counter screen (AID 1346977); note: nearly all actives have a fitted effect of over 50% in size
Outline: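 HepG2 cells stably carrying the PXR-Luc reporter are cultured with 5% charcoal-stripped FBS and treated with compounds for 24hr. CellTiter-Fluor is added at 23hr and fluorescence is read after 1hr.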

[11] = Caspase-3/7 induction in HepG2 cells by small molecules, qHTS assay (AID 1346978); note: nearly all actives have a fitted effect of over 15% in size
Outline: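 Caspase-3/7 induction was measured by Caspase-Glo 3/7 luminescence (30 min, room temperature) after a 17 hr compound exposure of wild-type HepG2 cells seeded at 2,000 per well and pre-incubated 5 hr.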

[12] = Caspase-3/7 induction in CHO-K1 cells by small molecules, qHTS assay (AID 1346980); note: nearly all actives have a fitted effect of over 15% in size
Outline: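 Luminescent Caspase-Glo 3/7 read (30min, room temperature) quantified apoptosis induction. Cells were wild-type CHO-K1, treated with compound for 17hr at 37 C and 5% CO2.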

[13] = Caspase-3/7 induction in HepG2 cells by small molecules, qHTS cell viability counter screen (AID 1346981); note: series mostly up to about 92 µM; nearly all actives have a fitted effect of over 30% in size
Outline: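 Treatment of HepG2 cells with DMSO-delivered compounds ran 16 hr at 37 C following a 5-hr pre-incubation of 2,000 cells/well. CellTiter-Fluor fluorescence, read after 1 hr, served as the viability measure in a qHTS format.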

[14] = biological target: Nuclear receptor subfamily 1 group I member 2 (Homo sapiens) (UniProt O75469); assay: Human pregnane X receptor (PXR) small molecule agonists, qHTS assay (AID 1346982); note: nearly all actives have a fitted effect of over 35% in size
Outline: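 Stable HepG2 line reporting PXR-mediated CYP3A4 expression via luciferase. Treatment: 24 hr with compounds in DMSO at 37 C. Detection: ONE-Glo luminescence.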

[15] = qHTS assay to identify small molecule agonists of the TGF-beta/Smad signaling pathway (AID 1346859; active = well fitted activation curve with a large enough effect in the signal ratio in the repeat runs, not every such curve was filed as active; the % refers to the signal ratio; note: series mostly up to about 77 µM)
Outline: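 Dual-wavelength fluorescence (460/530 nm emission) quantified beta-lactamase expression under the Smad binding element in HEK 293T cells following 5 hr compound treatment at 37 C.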

[16] = Caspase-3/7 induction in CHO-K1 cells by small molecules, qHTS cell viability counter screen (AID 1346979); note: nearly all actives have a fitted effect of over 35% in size
Outline: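 Seeding: 1,500 CHO-K1 cells/well. Rest: 5hr, 37C. Treatment: compounds in DMSO, 16hr. Read: CellTiter-Fluor, 1hr, fluorescence.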

[17] = biological target: Nuclear receptor subfamily 1 group I member 2 (Rattus norvegicus) (UniProt Q9R1A7); assay: Rat pregnane X receptor (rPXR) activation by small molecules, qHTS assay (AID 1346983); details: rPXR luciferase reporter cells, One-Glo luminescence, 24 h; max activation: active compounds read high; note: nearly all actives have a fitted effect of over 20% in size
Outline: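 Luminescent readout (One-Glo luciferase, 30 min room temperature) followed 24 hr compound treatment at 37 C of rPXR cells plated 2,000 per well and preincubated 5hr; qHTS format with compounds delivered in DMSO.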

[18] = biological target: Nuclear receptor subfamily 1 group I member 2 (Homo sapiens) (UniProt O75469); assay: Human pregnane X receptor (PXR) activation by small molecules, qHTS assay (AID 1346985); note: nearly all actives have a fitted effect of over 40% in size
Outline: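 DPX-2 cells (HepG2 co-transfected with a PXR response element and a CYP3A4-promoter luciferase construct) were seeded at 2,000 per well, rested 5 hr at 37C, then exposed to DMSO-dissolved compounds for 24 hr. Activation was read as luciferase luminescence.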
% is set by controls: 0 for no effect and ±100 for the full control effect.

Chain of Thyrotropin-releasing hormone receptor (Homo sapiens) (P34981 whole entry, looked up): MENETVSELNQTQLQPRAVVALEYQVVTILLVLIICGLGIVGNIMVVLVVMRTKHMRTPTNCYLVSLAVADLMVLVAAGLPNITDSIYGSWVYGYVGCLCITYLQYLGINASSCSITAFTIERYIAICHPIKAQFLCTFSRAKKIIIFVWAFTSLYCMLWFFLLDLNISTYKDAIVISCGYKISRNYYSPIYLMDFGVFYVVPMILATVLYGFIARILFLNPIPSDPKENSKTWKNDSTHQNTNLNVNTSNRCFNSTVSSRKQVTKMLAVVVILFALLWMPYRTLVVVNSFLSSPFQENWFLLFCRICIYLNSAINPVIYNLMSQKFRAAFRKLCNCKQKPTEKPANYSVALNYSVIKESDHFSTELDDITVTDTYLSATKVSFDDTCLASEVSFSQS
Chain of Progesterone receptor (Homo sapiens) (P06401 whole entry, looked up): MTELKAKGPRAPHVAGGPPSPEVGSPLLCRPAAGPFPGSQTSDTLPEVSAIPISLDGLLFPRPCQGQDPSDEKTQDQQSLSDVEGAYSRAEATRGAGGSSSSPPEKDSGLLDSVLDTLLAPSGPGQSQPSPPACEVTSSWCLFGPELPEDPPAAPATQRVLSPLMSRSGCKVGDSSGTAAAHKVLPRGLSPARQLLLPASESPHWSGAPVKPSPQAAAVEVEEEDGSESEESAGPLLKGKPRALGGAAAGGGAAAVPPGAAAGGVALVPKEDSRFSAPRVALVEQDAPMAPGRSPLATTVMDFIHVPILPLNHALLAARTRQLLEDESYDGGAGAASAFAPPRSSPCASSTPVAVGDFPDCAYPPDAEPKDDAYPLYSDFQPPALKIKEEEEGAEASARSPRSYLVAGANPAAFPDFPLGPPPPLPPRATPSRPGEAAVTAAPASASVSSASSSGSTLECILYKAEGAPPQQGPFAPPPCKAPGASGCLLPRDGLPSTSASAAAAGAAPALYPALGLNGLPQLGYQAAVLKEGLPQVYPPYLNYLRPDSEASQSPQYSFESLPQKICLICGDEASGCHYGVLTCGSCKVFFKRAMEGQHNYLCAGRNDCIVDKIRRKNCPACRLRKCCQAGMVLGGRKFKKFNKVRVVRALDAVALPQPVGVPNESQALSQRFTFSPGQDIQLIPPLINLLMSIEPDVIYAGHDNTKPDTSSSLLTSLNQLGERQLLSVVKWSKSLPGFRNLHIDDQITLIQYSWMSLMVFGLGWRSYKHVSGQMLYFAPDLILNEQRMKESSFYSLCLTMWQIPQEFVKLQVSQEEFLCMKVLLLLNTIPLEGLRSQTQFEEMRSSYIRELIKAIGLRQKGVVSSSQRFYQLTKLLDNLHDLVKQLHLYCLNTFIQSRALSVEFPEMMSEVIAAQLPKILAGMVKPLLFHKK
Chain of Nuclear receptor subfamily 1 group I member 2 (Homo sapiens) (O75469 whole entry, looked up): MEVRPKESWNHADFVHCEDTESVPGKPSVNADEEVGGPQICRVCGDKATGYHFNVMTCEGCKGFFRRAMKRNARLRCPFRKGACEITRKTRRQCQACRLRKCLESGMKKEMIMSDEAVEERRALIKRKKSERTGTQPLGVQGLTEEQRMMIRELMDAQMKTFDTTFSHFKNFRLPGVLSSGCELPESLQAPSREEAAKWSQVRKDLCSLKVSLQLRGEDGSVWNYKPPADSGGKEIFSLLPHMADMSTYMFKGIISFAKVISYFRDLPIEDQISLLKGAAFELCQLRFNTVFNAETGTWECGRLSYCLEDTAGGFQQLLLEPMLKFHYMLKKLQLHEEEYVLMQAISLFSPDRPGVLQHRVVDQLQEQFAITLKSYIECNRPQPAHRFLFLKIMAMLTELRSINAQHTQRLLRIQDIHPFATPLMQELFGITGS
Chain of Nuclear receptor subfamily 1 group I member 2 (Rattus norvegicus) (Q9R1A7 whole entry, looked up): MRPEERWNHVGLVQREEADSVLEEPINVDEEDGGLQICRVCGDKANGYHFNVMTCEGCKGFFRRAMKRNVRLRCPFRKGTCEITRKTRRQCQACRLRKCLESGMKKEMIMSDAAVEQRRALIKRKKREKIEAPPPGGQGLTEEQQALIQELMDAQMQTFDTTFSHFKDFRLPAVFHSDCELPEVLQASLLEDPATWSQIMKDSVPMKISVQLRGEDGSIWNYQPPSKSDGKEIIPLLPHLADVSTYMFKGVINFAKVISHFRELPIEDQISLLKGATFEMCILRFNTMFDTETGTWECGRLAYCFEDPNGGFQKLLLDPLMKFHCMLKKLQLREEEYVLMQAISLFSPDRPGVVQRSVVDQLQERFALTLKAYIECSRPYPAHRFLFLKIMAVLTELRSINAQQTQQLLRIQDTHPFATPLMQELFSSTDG

O=C(O)CCCc1c[nH]c2ccccc12
inactive: Potency [1] | Potency [2] | Potency [3] | Potency [4] | Potency [5] | outcome [6] | Potency [7] | outcome [8] | outcome [9] | Potency [10] | Potency [11] | outcome [12] | Potency [13] | Potency [14]

CCN(CC)CC(=O)Nc1c(C)cccc1C(=O)OC
inactive: Potency [1] | Potency [2] | Potency [3] | Potency [4] | Potency [5] | outcome [6] | Potency [7] | Potency [15] | Potency [10] | Potency [11] | outcome [12] | Potency [13] | Potency [14]

O=[N+]([O-])c1ccc2ncccc2c1
inactive: Potency [1] | Potency [2] | Potency [3] | Potency [5] | outcome [6] | Potency [15] | outcome [8] | Potency [10] | Potency [11] | Potency [16] | outcome [12] | Potency [13]

CCOc1ncc(F)c(=O)[nH]1
inactive: Potency [1] | Potency [2] | Potency [3] | Potency [4] | outcome [6] | Potency [7] | Potency [15] | outcome [8] | outcome [9] | Potency [10] | Potency [11] | Potency [16] | outcome [12] | Potency [13] | Potency [14]

CC(C)N=C=NC(C)C
inactive: Potency [1] | Potency [2] | Potency [3] | Potency [5] | outcome [6] | Potency [7] | Potency [15] | outcome [8] | outcome [9] | Potency [10] | Potency [11] | outcome [12] | Potency [14]

CCC(CO)(CO)[N+](=O)[O-]
inactive: Potency [1] | Potency [2] | Potency [3] | Potency [4] | Potency [5] | outcome [6] | Potency [15] | Potency [10] | Potency [11] | Potency [16] | outcome [12] | Potency [13] | Potency [14]

CCCCOC(=O)CCCCC(=O)OCCCC
inactive: Potency [1] | Potency [2] | Potency [3] | Potency [5] | outcome [6] | Potency [7] | Potency [15] | outcome [8] | outcome [9] | Potency [10] | Potency [11] | Potency [16] | outcome [12] | Potency [13] | Potency [14]

Nc1c(Cl)cc(Cl)cc1[N+](=O)[O-]
inactive: Potency [1] | Potency [2] | Potency [3] | Potency [5] | outcome [6] | Potency [7] | Potency [15] | outcome [8] | outcome [9] | Potency [10] | Potency [11] | Potency [16] | outcome [12] | Potency [13] | Potency [14]

CC(C)C1CCC(C(=O)N[C@H](Cc2ccccc2)C(=O)O)CC1 (stereo not given in full)
inactive: Potency [1] | Potency [2] | Potency [3] | Potency [4] | Potency [5] | outcome [6] | Potency [7] | Potency [15] | Potency [10] | Potency [11] | Potency [16] | outcome [12] | Potency [14] | max activation [17] -2.46% | Potency [18]
